Source: PubChem
CYP2C19 act = human CYP2C19 activators, primary screen, biochemical, luminescence; recombinant CYP2C19, luciferin-H EGE luminescence; active compounds read high; 0 = fully inhibited enzyme, 1 = untreated enzyme; activation factor at 5 µM; AID 1025, 2008; Cytochrome P450 2C19 (Homo sapiens), P33261; 96,000 tested, under 10 active;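 active = activation factor of at least 2 at 5 µM in the primary screen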;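 also: 0 = wells with 2.5 mM tranylcypromine and 1 = vehicle-only wells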
Target sequence (P33261 whole entry, looked up): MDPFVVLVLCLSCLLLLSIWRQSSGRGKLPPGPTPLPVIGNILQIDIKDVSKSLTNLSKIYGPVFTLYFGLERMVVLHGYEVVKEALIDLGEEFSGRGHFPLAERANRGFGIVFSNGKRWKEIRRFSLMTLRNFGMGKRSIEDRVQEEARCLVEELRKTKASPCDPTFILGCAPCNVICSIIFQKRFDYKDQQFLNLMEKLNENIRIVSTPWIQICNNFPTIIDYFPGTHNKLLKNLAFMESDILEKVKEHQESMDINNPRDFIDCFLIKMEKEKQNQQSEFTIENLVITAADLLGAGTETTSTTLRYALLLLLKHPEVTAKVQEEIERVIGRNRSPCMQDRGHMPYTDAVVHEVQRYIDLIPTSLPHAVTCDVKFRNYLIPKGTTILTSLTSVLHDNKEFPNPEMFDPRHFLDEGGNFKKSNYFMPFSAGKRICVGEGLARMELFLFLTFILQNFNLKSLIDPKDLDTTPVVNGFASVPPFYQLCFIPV
PostGolgi ctrl = growth inhibition of yeast control strain, primary screen, counter-screen for post-Golgi transport modulator project | efflux-deficient yeast background strain, growth absorbance A615, 16 h | inhibition, % at 10 µM | hit rate 5% among 98,000 | AID 738, 2007
CYP2C9 inhib = blockers of cytochrome P450 2C9 activity – biochemical, luminescence, ADME assay, primary screen | inhibition, % at 5 µM | CYP2C9 Supersomes, luciferin-H conversion | P11712 | hit rate 20% among 96,000;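 active = blocking of liver enzyme CYP2C9 beyond about 50% at 5 µM, limit read from the data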
PostGolgi yeast = phenotypic screen on post-Golgi transport, primary screen | inhibition, % at 10 µM | post-Golgi transport phenotypic cell assay | hit rate 0.9% among 98,000;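 also: yeast cells grown in 1536-well plates; yeast grown about 18 h at 30C before absorbance read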
CYP2C9 act = human CYP2C9 activators, primary screen, biochemical, luminescence. Cytochrome P450 2C9 (Homo sapiens), P11712. AID 1024, 2008. hit rate 1.4% among 96,000. recombinant CYP2C9, luciferin-H conversion; active compounds read high; factor 1 = untreated enzyme, 0 = blocked. activation factor at 5 µM;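 active = activation factor of 2 or more for CYP2C9 at a 5 µM dose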;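 also: 0 = sulfaphenazole-blocked wells and 1 = vehicle-only wells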
CYP2C19 inhib = blockers of cytochrome P450 2C19 activity – biochemical, luminescence, ADME assay, primary screen. AID 778, 2007. P33261. inhibition, % at 5 µM. CYP2C19 Supersomes, luciferin-H EGE luminescence, 30 min. hit rate 21% among 96,000;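 active = CYP2C19 inhibition above a set limit at 5 µM in the primary screen, cut at about 50% in these data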;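 also: plate controls were negative control wells for no effect and 2.5 mM tranylcypromine positive control for full effect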
An asterisk follows results filed as active; . = no result given. An excerpt weighted towards active compounds, which were near 32% of everything screened. Rule as the data show it, unless noted: active = inhibition above about 30%; inactive = the rest.

SMILES	CYP2C19 act	PostGolgi ctrl	CYP2C9 inhib	PostGolgi yeast	CYP2C9 act	CYP2C19 inhib
C=CCN1C(=O)C(Cc2ccc(OC)cc2)S/C1=N/N=C/c1ccco1 (stereo not given)	0.2	7	11	-5	0.9	78*
CCC(=O)Nc1ccnc(-c2cccnc2)n1	0.4	6	22	19	0.8	65*
CCCn1c(SCC(=O)Nc2nnc(CC)s2)nnc1-c1ccco1	0.9	2	46	25	0.5	10
COC(=O)CSc1nnc(-c2ccc(OC)cc2OC)o1	0.9	-7	-10	7	1.1	10
CCCc1noc(-c2ccc(-c3ccccc3)cc2)n1	1	25	4	-2	1	5
CCOC(=O)c1sc2nc(CC(=O)OC)nc(NCC(=O)OC)c2c1C	1	10	-4	8	1	-2
C#CCSc1nccc(-c2nn(-c3ccc(C)cc3)ccc2=O)n1	0.8	14	41	26	0.6	24
CCOC(=O)CS(=O)(=O)c1ccc2ccccc2c1	0.1	12	-193	-4	2.9*	87*
CCOc1ccc(NC(=O)CCN2CCN(S(=O)(=O)c3cc(Cl)ccc3OC)CC2)cc1	0	14	68*	3	0.3	96*
COCCn1c(C)cc(C(=O)COC(=O)c2ccc3ncsc3c2)c1C	0.7	4	-99	-14	2*	29
CSc1nnc(CSCc2ccc(Cl)cc2Cl)n1-c1ccccc1	0.4	51*	70*	-2	0.3	59*
O=C1c2ccccc2C(=O)N1CCc1csc(-c2ccc(F)cc2)n1	0	20	1	-12	1	100*
COC(=O)CCC(=O)NNC(=O)c1cccc(Cl)c1	1	9	2	-8	1	4
C=CCOc1c(Cl)cc(C2NC(=O)NC(C)=C2C(=O)OC)cc1Cl (stereo not given)	0.4	51*	37	7	0.6	57*
COC(=O)\C(C(C)=O)=C(/C=C/C=C/C=C/N(C)C)N(C)C	1	-1	7	-4	0.9	0
Cn1nc(C(F)(F)F)c(/C=N/OC(=O)c2ccccc2Cl)c1SCc1ccc(Cl)cc1	0.5	1	77*	2	0.2	54*
COc1cc(OC)cc(C(=O)NC(=S)NCc2ccco2)c1	1.1	10	33	3	0.7	-5
CCN(c1ccccc1)S(=O)(=O)c1ccc(F)c(C(=O)O)c1	1.2	1	-7	-3	1.1	-19
CC(C)(C)c1ccc(-c2conc2N)cc1	.	18	.	2	.	.
CN(C)c1nc(N)nc(CSc2nnnn2-c2ccccc2)n1	0.5	2	17	1	0.8	52*
O=C(Nc1nc(-c2ccc(S(=O)(=O)N3CCCC3)cc2)cs1)c1cccs1	0.7	15	62*	-12	0.4	33
CC(C)(C)c1cc(NC(=O)COC(=O)c2ccc3c(=O)n4c(nc3c2)CCC4)n(-c2ccccc2)n1	0.2	-1	82*	2	0.2	77*
S=C(Nc1cccc2ccccc12)N1CCN(c2ncccn2)CC1	0.4	4	25	-4	0.7	58*
Cc1c(Cc2ccc3c(c2)OCO3)sc(NC(=O)C(C)(C)C)c1C#N	1.1	3	9	3	0.9	-8
COC(=O)c1c(NC(=O)c2ccoc2C)sc2c1CCC2	0.9	8	7	8	0.9	7
CCOC(=O)c1ccc(COC(=O)c2nonc2N)cc1	0.7	3	45	-2	0.6	28
O=C1COc2ccccc2N1Cc1ccccc1Cl	0.2	8	22	-5	0.8	80*
CSC1=C(C#N)C(c2cccs2)CC(=O)N1C (stereo not given)	0.8	.	-1	.	1	23
CCn1c(Cc2ccccc2)nnc1SCC(=O)Nc1ccc(N)cc1	0.8	1	6	3	0.9	20
